The values that follow come from PubChem BioAssay (NCI).

Common to all, as to assay: NCI-60 one-dose screen, 48 h (100 = growth as untreated, 0 = no growth, -100 = all killed)
Common to all, as to conditions: 10 µM

Test [1] has as its system SK-MEL-2 melanoma.
Test [2] has as its system EKVX NSCLC.
Test [3] deals with SN12C renal.
In test [4] the test system is UO-31 renal.
For test [5], the system named is TK-10 renal.
Test [6] deals with ACHN renal.
The subject of test [7] is A498 renal.
In test [8] the test system is CCRF-CEM leukemia.
In test [9] the test system is MOLT-4 leukemia.

This is part of a sample that, as a whole, favours compounds with a hit. Of some 83,000 tested, about 20% had one in any assay.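 The test compound was applied at a single concentration to cells in 96-well plates for 48 hours, and percent growth was recorded.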 Unmarked numbers belong to inactive results. Activity calls are given as the source filed them. How the source made its calls: active means growth percent below 10; inactive means the rest.

In the case of `O=C(Nc1ccc(F)cc1)c1cc2ccccc2cc1O`, the growth is 84.7% in test [1]; 87.2% in [2]; 79.1% in test [3]; 63.9% in test [4]; 141% in test [5]; 80.8% in test [6]. The growth is 69.2% in [7], 71.6% in test [8] and 46.9% in test [9].
Consider `O=C1c2ccccc2C(=O)c2c1ccc(C(Br)Br)c2Cl`, for which the growth was 60.7% in test [1]; 66.6% in [2]; -48.5% (active) in test [3]; 52.4% in test [4]; 83.9% in test [5]; -74.1% (active) in test [6]. In addition, the growth is 108% in test [7], -6.37% (active) in test [8] and -1.06% (active) in [9].
For `CN(C)CCCOc1ccc(NC2=C(Cl)C(=O)C(Nc3ccc(OCCCN(C)C)cc3)=C(Cl)C2=O)cc1`, the growth was -40.2% (active) in test [1]; -89% (active) in test [2]; -91.6% (active) in test [3]; -99% (active) in test [4]; -98.7% (active) in test [5]; -94.1% (active) in test [6]. Further, the growth in [7] is -49% (active); in [8], -31.2% (active); in test [9], -23.4% (active).
With `CCOC(=O)c1cc(C(=O)c2cc(OC)c(OC)c(OC)c2)n2nc(C)ccc12`, the growth in test [1] was 27.7%; in test [2], 88.3%; in test [3], 60.1%; in [4], 39.9%; in test [5], 78%; in test [6], 49.4%. Also, the results for the growth in [7], in test [8] and in test [9] were 23.4%, 17.1% and 18.4%, respectively.
For `CCN(CC)CCOc1ccc2c(c1O)C(=O)c1ccccc1C2=O`, the growth is 88.1% in [1]; 100% in [2]; 76.2% in test [3]; 67.3% in test [4]; 78% in [5]; 56.9% in test [6]. Besides, the growth in test [7] was 88.3%; in test [8], 77.2%; in [9], 72.3%.
Regarding `CCOC(=O)c1cc(C(=O)c2cc(OC)cc(OC)c2)n2nc(C)ccc12`, the growth was 15.9% in test [1]; 75.5% in test [2]; 58.1% in test [3]; 44.9% in test [4]; 65% in test [5]; 60.5% in test [6]. Besides, the growth was -1.92% (active) in [7], 13.7% in [8] and 29.5% in test [9].
In the case of `CCN1CCN(CCC(=O)Nc2cccc(-n3cc(-c4ccncc4)c(-c4ccc(Cl)c(OC)c4)n3)c2)CC1`, the growth was -19.5% (active) in [1]; 54.5% in [2]; 38.8% in test [3]; 34.6% in test [4]; 44.7% in test [5]; 37.2% in test [6]. The figures for the growth in [7], in test [8] and in test [9] were -14.1% (active), 1.32% (active) and 2.89% (active), respectively.
`CN1CCN(CCC(=O)Nc2cccc(-n3cc(-c4ccncc4)c(-c4ccc(Cl)c(O)c4)n3)c2)CC1`: the growth in test [1] is 34.5%; in test [2], 74.1%; in test [3], 61.8%; in test [4], 46.9%; in [5], 103%; in [6], 45.5%. Moreover, the growth in test [7] is 34.5%; in test [8], 24.9%; in test [9] it was 25.6%.
Turning to `CCN(CC)CCOc1cccc2c1C(=O)c1cccc(OCCN(CC)CC)c1C2=O`, the growth is 32.1% in test [1]; 53.6% in [2]; 27.5% in test [3]; 41% in [4]; 47.4% in [5]; 17.7% in [6]. The growth in test [7] was 63%; in test [8] it was 22.3%; in test [9] it was 8.32% (active).
For `COc1cc(-c2nn(-c3cccc(NC(=O)NCCNS(=O)(=O)c4ccc(Cl)cc4)c3)cc2-c2ccncc2)ccc1Cl`, the growth was 2.83% (active) in test [1]; 29.8% in [2]; 35.5% in test [3]; 21.1% in [4]; 5.09% (active) in [5]; 11.3% in [6]. The growth in test [7] was -10.5% (active); in test [8], 9.85% (active); in test [9], 12.1%.
For `CN(C)CCCOc1cccc(NC2=C(Cl)C(=O)C(Nc3cccc(OCCCN(C)C)c3)=C(Cl)C2=O)c1`, the growth in test [1] was -65.6% (active); in test [2], -95.8% (active); in test [3] it was -69.2% (active); in test [4], -92.7% (active); in test [5], -99.3% (active); in test [6] it was -98.3% (active). Also, the results for the growth in [7], in test [8] and in [9] were 44.5%, -37.6% (active) and -37.1% (active), respectively.
Take `CCN(CC)CCCOc1cccc2c1C(=O)c1cccc(OCCCN(CC)CC)c1C2=O`: the growth was 42.1% in test [1]; 54.5% in test [2]; 31.2% in [3]; 16% in test [4]; 38.8% in [5]; 22.7% in test [6]. Besides, the figures for the growth in [7], in [8] and in test [9] were 46.4%, 25% and 4.98% (active), respectively.
Turning to `O=C(CN(C1CCCCC1)C1CCCCC1)Nc1ccc(S(=O)(=O)c2ccc(NC(=O)CN(C3CCCCC3)C3CCCCC3)cc2)cc1`, the growth in test [1] was -35.4% (active); in test [2] it was -43.6% (active); in test [3], 30.6%; in [4] it was 10.2%; in test [5] it was 56.1%; in test [6], -33% (active). Besides, the growth is -59.7% (active) in test [8] and -25.2% (active) in test [9].
`Cc1ccc(NCCN(C)CC(C)O)c2c(=O)c3ccccc3sc12` (stereo unspecified): the growth was 90.6% in test [1]; 86.4% in [2]; 49.6% in test [3]; 41.5% in [4]; 45% in test [5]; 29.5% in [6]. Also, the growth was 31.3% in test [8] and 2.58% (active) in [9].
Take `CCCCCCCCCCOC(c1ccccc1)c1ccccc1`: the growth in test [1] was 73.5%; in test [2], 90.4%; in test [3], 102%; in test [4], 75.6%; in test [5], 85.1%; in test [6], 88.8%. The growth in [8] was 93.7%; in [9], 84.5%.
`CC[C@@H](C(=O)[C@@H](C)[C@@H](O)[C@H](C)[C@@H]1O[C@@H]([C@@H](CC)C(=O)N(CC)CC)CC[C@@H]1C)C1O[C@]2(C=CC(=O)[C@]3(CC[C@@](C)([C@H]4CC[C@](O)(CC)[C@H](C)O4)O3)O2)[C@H](C)C[C@@H]1C` (stereo partly specified): the growth in [1] was 11.4%; in [2], 19.6%; in test [3] it was 16.8%; in [4] it was 0.811% (active); in [5] it was 29.1%; in test [6], 6.1% (active). The growth in test [7] is 36.6%; in test [9], 22.7%.
`O=C(CCCSc1nc(-c2ccccc2)cc(-c2ccc(Cl)cc2)n1)NO`: the growth was 16.4% in test [1]; -10.5% (active) in [2]; 6.93% (active) in test [3]; -26.4% (active) in test [4]; 21.9% in [5]; -0.78% (active) in [6]. In addition, the growth in test [7] was -15.3% (active); in test [9], 11.2%.
Consider `CN(C)CCOc1cccc(NC2=C(Cl)C(=O)C(Nc3cccc(OCCN(C)C)c3)=C(Cl)C2=O)c1`, for which the growth in test [1] was -73.8% (active); in test [2], -92.3% (active); in [3] it was -76.3% (active); in test [4] it was -100% (active); in test [5], -100% (active); in test [6], -100% (active). For the same compound, the growth in test [7] was 77.1%; in test [8], -26.6% (active); in test [9], -38.5% (active).
`Cc1nn(-c2ccc(-c3ccc(OC(F)(F)F)cc3)cc2)c2nc(Cc3ccccc3)nc(N)c12`: the growth in test [1] is 87.6%; in test [2], 72.3%; in test [3] it was 62.8%; in test [4], 28.3%; in test [5], 68.1%; in test [6] it was 16.7%. In addition, the growth was 94.2% in test [7] and 68.6% in test [9].
For `CN1CCN(CC(=O)Nc2cccc(-n3cc(-c4ccncc4)c(-c4ccc(Cl)c(O)c4)n3)c2)CC1`, the growth is 28.2% in [1]; 63.6% in [2]; 64.9% in test [3]; 50.2% in test [4]; 103% in test [5]; 44.7% in test [6]. For the same compound, the growth in test [7] is 35.6%; in test [8] it was 23.9%; in test [9], 26.4%.
As for `Cc1n[nH]c(C)c1N=Nc1cccc2c1C(=O)c1ccccc1C2=O`, the growth in [1] is 105%; in test [2], 61.8%; in test [3], 91.6%; in [4], 66.4%; in [5] it was 97.8%; in test [6], 80%. In addition, the growth in test [7] was 55.2%; in test [9] it was 84.5%.
As to `N#CC1=C(N)Oc2cc(N)ccc2C1c1cccnc1` (stereo unspecified), the growth is 97.4% in test [1]; 96.5% in test [2]; 98.5% in test [3]; 84.8% in test [4]; 119% in test [5]; 96.7% in test [6]. For the same compound, the results for the growth in test [7] and in [9] were 93.5% and 89.6%, respectively.
For `NC(N)=N/N=C(\c1ccccc1)C(O)c1ccccc1` (stereo unspecified), the growth was 101% in [1]; 103% in test [2]; 99.6% in [3]; 81.1% in [4]; 94.2% in test [5]; 109% in test [6]. Also, the growth in test [8] is 92.7%; in test [9], 99.9%.
As for `CCN(CC)CCOc1cccc2c1C(=O)c1ccccc1C2=O`, the growth in test [1] was 91.8%; in test [2] it was 95.2%; in [3], 90.9%; in test [4], 62.2%; in test [5] it was 97.6%; in test [6], 92.5%. Also, the growth was 87.5% in [7] and 96.4% in [9].
As to `CC(=O)N[C@H](C(=O)N[C@@H](CCCNC(=N)N)C(=O)N[C@@H](CCCCN)C(=O)N[C@@H](CCCNC(=N)N)C(=O)N[C@]1(C)CCC/C=C\CCC[C@@](C)(C(=O)N[C@@H](CC(C)C)C(=O)N[C@@H](CC(C)C)C(=O)N[C@@H](CCC(N)=O)C(=O)N[C@@H](CCC(=O)O)C(=O)N[C@@H](CCCNC(=N)N)C(=O)N[C@@H](CCC(=O)O)C(=O)N[C@@H](CC(C)C)C(=O)N[C@H](C(=O)N[C@@H](CCC(=O)O)C(N)=O)C(C)C)NC(=O)[C@H](CCCNC(=N)N)NC(=O)[C@H](CC(C)C)NC1=O)C(C)C`, the growth is 101% in [1]; 101% in test [2]; 103% in test [3]; 114% in [4]; 96.2% in [5]; 109% in test [6]. Further, the growth is 116% in test [7] and 105% in test [9].
Regarding `O=C(Nc1cccc2c1CCCC2)c1cc2ccccc2cc1O`, the growth in test [1] was 41.1%; in test [2], 59.8%; in [3], 25.6%; in [4], 17.5%; in test [5], 88.1%; in [6], 38.4%. For the same compound, the growth in [7] is 10.6%; in test [8], 20.9%; in test [9], 20.6%.
Take `Cc1ccc(S(=O)(=O)N/N=C2\CCCc3ccccc32)cc1`: the growth in [1] is 103%; in [2] it was 93.6%; in test [3], 112%; in test [4] it was 88.1%; in [5] it was 119%; in test [6] it was 94.9%. The figures for the growth in test [8] and in test [9] were 91.8% and 101%, respectively.
Consider `CCOC(=O)c1cc(C(=O)c2cc(OC)cc(OC)c2)n2ncc3ccccc3c12`, for which the growth in test [1] is 15.4%; in [2], 61.5%; in [3] it was 39.9%; in [4], 19%; in [5] it was -8.97% (active); in test [6], 2.48% (active). For the same compound, the growth was 16.5% in test [7], 23.5% in test [8] and 29% in [9].
Consider `O=C(Nc1ccc2c(O)cc(S(=O)(=O)O)cc2c1)c1ccc([N+](=O)[O-])cc1`, for which the growth is 102% in [1]; 93.7% in test [2]; 98.8% in test [3]; 91.4% in [4]; 102% in [5]; 107% in [6]. The growth is 97.9% in test [7] and 63.7% in test [9].
With `CCc1ccc(-c2ccc(-n3nc(C)c4c(N)nc(Cc5ccccc5)nc43)cc2)cc1`, the growth in [1] is 36%; in [2], 83.8%; in test [3], 71.1%; in [4], 59.2%; in [5], 75%; in test [6], 35.5%. The growth is 73.4% in [7] and 55.7% in test [9].
